Whole data set: some 39,000 sequences, median “fluorescence intensity (a.u.)” near 4,300, cut for the highest 2% near 39,000. The sample as a whole holds a higher share of the highest values than the screen did.
Each sequence was assayed against T1, OsSMF1 (Oryza sativa, UniProt Q6ZLB0 1-436) (assay: protein-binding microarray (RPBM); PBS, 2% BSA, 51.3 ng/ul salmon testes DNA, 50 uM zinc acetate, 200 nM TF, 25 C, 1 h; high values mean tight binding). Conditions: protein: recombinant; tags: N-terminal polyhistidine and DsRed monomer fusion (pET32a); chain copies: 2; label: CyDye5-dUTP incorporated in the synthesized complementary strand; 3' TTTTT single-stranded linker to array surface; dsDNA, one strand shown.
T1 sequence: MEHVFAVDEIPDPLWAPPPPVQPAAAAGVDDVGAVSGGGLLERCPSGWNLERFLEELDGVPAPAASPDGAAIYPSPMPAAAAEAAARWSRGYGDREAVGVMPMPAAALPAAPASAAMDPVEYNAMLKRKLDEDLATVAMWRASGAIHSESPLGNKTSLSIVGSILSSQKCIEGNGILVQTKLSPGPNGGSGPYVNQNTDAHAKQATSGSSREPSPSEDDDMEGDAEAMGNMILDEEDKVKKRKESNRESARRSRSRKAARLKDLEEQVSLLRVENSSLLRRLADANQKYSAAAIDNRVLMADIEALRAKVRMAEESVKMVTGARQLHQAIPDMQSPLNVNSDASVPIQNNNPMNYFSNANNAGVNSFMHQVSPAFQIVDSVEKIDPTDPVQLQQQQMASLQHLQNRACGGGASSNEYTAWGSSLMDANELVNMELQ
How it was run: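 Using Ni–NTA, transcription factors fused N-terminally to polyhistidine and DsRed were purified after expression in E. coli BL21-CodonPlus. These were incubated at 200 nM with a blocked, double-stranded custom Agilent array for 1 h at 25 °C in a buffer containing 50 µM zinc acetate, and the array was washed. The binding signal is per-feature fluorescence intensity (arbitrary units) on an Axon 4000B scanner.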

Sequence | binding signal
AAGAGTCGGGTTGTGCTGACCCAAAAGCACGACAGCCCATCGGAGTCACCTAGTGCAG | 3250 fluorescence intensity (a.u.)
GCCGACACGTCGCGACGCCGCTTGCCACGCGCCACGCGCGCGGAGTCACCTAGTGCAG | 6450 fluorescence intensity (a.u.)
CTGGCACGTAAGCGTTACCGTGGCATGCCACGTCATCTCACGGAGTCACCTAGTGCAG | 39600 fluorescence intensity (a.u.)
TTTTGGATTCCCTTTTCATCCATGGATGCATGTGTTCCTTCGGAGTCACCTAGTGCAG | 3220 fluorescence intensity (a.u.)
GCGAGCAGTCGATGTCCTCGATGACGATGATGGACTTGCTCGGAGTCACCTAGTGCAG | 4140 fluorescence intensity (a.u.)
AAATTTGTACCATCTTGTTGTCCATCATTCTTGACAAGAGCGGAGTCACCTAGTGCAG | 3280 fluorescence intensity (a.u.)
CCGTCTCCACGCACTCGAACGTCACCGACGACCCCGGCAGCGGAGTCACCTAGTGCAG | 5490 fluorescence intensity (a.u.)
AGCAAATATTTACTGTAGTACTACACTGTCAAATCATGTACGGAGTCACCTAGTGCAG | 3610 fluorescence intensity (a.u.)
TTATACATGCTCACGTGGCTATGTCATTGCCCTGGGTGGGCGGAGTCACCTAGTGCAG | 12000 fluorescence intensity (a.u.)
CAGTTAACCACCTAACTGATCAAACTCATTCATGTCACTCCGGAGTCACCTAGTGCAG | 5110 fluorescence intensity (a.u.)
TTATGTTTGAATTTAAGTTTTGAGTTTTGTTGCGTGCGCACGGAGTCACCTAGTGCAG | 28800 fluorescence intensity (a.u.)
TGCCCGGCTCGGCTACCCCGTCGCCACCGCCGTTCGTTTCCGGAGTCACCTAGTGCAG | 3190 fluorescence intensity (a.u.)
TGTGAGCACGGATCGACGATGAAAACAGACGAAGAACATTCGGAGTCACCTAGTGCAG | 27400 fluorescence intensity (a.u.)
TCTCTCTTCACGGGAGGGCAGTGTGGTTTTGGTCGGATTCCGGAGTCACCTAGTGCAG | 3530 fluorescence intensity (a.u.)
TTATATTTTAATTAAAACTATTATAATACACAATACGTCACGGAGTCACCTAGTGCAG | 7060 fluorescence intensity (a.u.)
ATGTTGACTGGACTAGCACGTGTACGCCACGTAGACCAAACGGAGTCACCTAGTGCAG | 4790 fluorescence intensity (a.u.)
CAGGTGTGTCCATTGAATTGAATTGAATTGAAACTATTGACGGAGTCACCTAGTGCAG | 60900 fluorescence intensity (a.u.)
AGTAATTAAAATTTAAGAGGCAAAATTACGTGTGAATTTGCGGAGTCACCTAGTGCAG | 4130 fluorescence intensity (a.u.)
GTGTGGGGATAAACAGAGGTAGAGACATGTGTCAGATGACCGGAGTCACCTAGTGCAG | 3150 fluorescence intensity (a.u.)
GTGTGTGTGTGTGCTGCGTGTGCGTGTGCGCGCGCGTGCCCGGAGTCACCTAGTGCAG | 5210 fluorescence intensity (a.u.)
CCGTCGCCGTCGGCACCGCCGCCGGAGCTCCTCCCTGCTCCGGAGTCACCTAGTGCAG | 3220 fluorescence intensity (a.u.)

Sequence | binding signal
CGAGATATAATTGCCATGTCATTGCCACGTCAATGTCACGCGGAGTCACCTAGTGCAG | 49600 fluorescence intensity (a.u.)
TCAGGTGAAATCTGCTTCAGCCATATTCATTGGTAATCAGCGGAGTCACCTAGTGCAG | 3600 fluorescence intensity (a.u.)
ATGAGTGTGAGTGTGGCATGCGTGCATGTGTAATAGTAAACGGAGTCACCTAGTGCAG | 3480 fluorescence intensity (a.u.)
GAGTTAGCAGTGTTGACCACGGTCAAGGTGCCACGTCATCCGGAGTCACCTAGTGCAG | 43000 fluorescence intensity (a.u.)
CACTGTTTGATGCTAAAACATATTACGTGTGCCGTTCATACGGAGTCACCTAGTGCAG | 3580 fluorescence intensity (a.u.)
TCGCCCGCACGTGGCCCTCCTCTCCTCCCTCCCACCTCGTCGGAGTCACCTAGTGCAG | 3380 fluorescence intensity (a.u.)
ATACAAAACTAGAAACAAGACATACCAACATCACAACATGCGGAGTCACCTAGTGCAG | 26100 fluorescence intensity (a.u.)
CAATTCTACAATATGCCACTGAGTTTACCAAGTTATACAACGGAGTCACCTAGTGCAG | 4020 fluorescence intensity (a.u.)
TGGCTATACTATTGAACTTGCTCTCGTGGGACCCACATACCGGAGTCACCTAGTGCAG | 3680 fluorescence intensity (a.u.)
GGATAAGCACCGACGATTTGGTGGTAGATCTATATGGGTACGGAGTCACCTAGTGCAG | 48000 fluorescence intensity (a.u.)
TGCTTCCCCTGTTCTGATCACCTGCGCACACGGGTGCTCACGGAGTCACCTAGTGCAG | 49200 fluorescence intensity (a.u.)
AGGGAAAAGAGGAGACGGGAGGAAAGGAACGGAGGAGATGCGGAGTCACCTAGTGCAG | 3340 fluorescence intensity (a.u.)
AAGTAGTGTCTATGGTGCCATGTCAATAGGACATCATAATCGGAGTCACCTAGTGCAG | 3920 fluorescence intensity (a.u.)
AGTCTCAGATCTACTTGCGGCGGCGAAGGCTCGGGAGGGGCGGAGTCACCTAGTGCAG | 3530 fluorescence intensity (a.u.)
CCAGGTCAACATTGCCACGTGTGCGGCCACGTCAGCGAAACGGAGTCACCTAGTGCAG | 33400 fluorescence intensity (a.u.)
CTGTTATCTTTCAATAAACCAAGGGAATTTTAGTTTGTTCCGGAGTCACCTAGTGCAG | 33200 fluorescence intensity (a.u.)
ACATGGACTGTGGTGTGGTACACACACGGTATGTCAGAGCCGGAGTCACCTAGTGCAG | 3220 fluorescence intensity (a.u.)
TTACGATATAGTGTGCCAATTGGCACACCTACATTTTAGTCGGAGTCACCTAGTGCAG | 45700 fluorescence intensity (a.u.)
CCCCACCACCTCATCGATCCGCGCCACCACCCAACCCACCCGGAGTCACCTAGTGCAG | 4250 fluorescence intensity (a.u.)
CACGCGCCGGTGCCTTGCGCCGTCACCGTGCCAGCCCAGCCGGAGTCACCTAGTGCAG | 5670 fluorescence intensity (a.u.)
GTAAGAATTGGCTGTTAGATTGGCTATAAATGAATTGGAGCGGAGTCACCTAGTGCAG | 50800 fluorescence intensity (a.u.)
